Assay results reported in PubChem BioAssay AID493014 (National Center for Advancing Translational Sciences (NCATS), 2011).
Screen size: about 340,000 compounds; about 170 (0.05%) were called active. Where a call stands in place of a potency, no number is given. Roughly 26% stayed inconclusive and do not appear here. The call rests on the fitted dose curve; in most records, active means well fitted inhibition curve with a large enough effect in the signal ratio, with a control signal flat (not every such curve was filed as active); inconclusive means small, poorly fitted or top-dose-only effect, or effect the other way, or a change in a side signal; inactive means flat fitted curve, though single readings scatter; the % refers to the signal ratio. Only a selection was taken, and actives are over-represented in it overall.

Experiment: qHTS Assay to Find Inhibitors of Chronic Active B-Cell Receptor Signaling
Conditions: ABC-DLBCL IkBa-CBG/CBR reporter, luminescence ratio, 4 h; series mostly up to 46.1 µM
From the text: NIH Molecular Libraries Probe Production Network [MLPCN] NIH Chemical Genomics Center [NCGC] MLPCN Grant: 1 R03 DA031086-01A1 PI Name: Dr. R. Eric Davis NCGC Assay Overview: Diffuse large B-cell lymphoma (DLBCL) is the most common category of non-Hodgkin lymphoma, with ~20,000 new cases per year in the United States. DLBCL should be regarded as a collection of different neoplasms. Microarray gene expression analysis has defined two principal types of DLBCL, named for their similarity to normal B cell stages or activation states: a germinal center B-cell (GCB) type, and an activated B-cell (ABC) type. In ABC-DLBCL, a constitutive high-level activity of the NF-kappaB family of transcription factors has been observed (1) and NF-kappaB target genes are more highly expressed in ABC primary tumors than in GCB tumors. Functional studies have shown a constitutive high-level activity of the IkappaB (inhibitor of kappa-B) kinase (IKK) complex. […] Further analysis of DLBCL primary tumors for NF-kappaB target gene expression imply that although CARD11 is required for constitutive IKK activity in all ABC-DLBCL lines, mutations in CARD11 may be the root cause of IKK activation only in lines or tumors with such mutations. In other words, CARD11 mutations may explain NF-kappaB activation in only 10% of ABC-DLBCL cases. […] This process has been termed 'chronic active BCR signaling' (CABS). The goal of this screen is to find small-molecule inhibitors of the CABS pathway found in ABC-DLBCL lines using a cell-based assay that measures IkappaBalpa stability, which has already been extensively validated in the OCI-Ly3 line (PubChem AID:445; REF: 4). […] The assay uses green (CBG68) and red (CBR) emitting beetle luciferases [Chroma-GloTM developed by Promega Corp.] where the green luciferase is fused to IkappaBalpha and the red luciferase is present in its native state. Both luciferase genes are stably present in the TMD8 human ABC DLBCL cell line, but their expression is under the control of tetracycline-inducible promoters. Following the addition of doxycycline to induce expression of the luciferases, the green luminescence in control cultures rises only slowly because the CBG fusion partner IkappaBalpha is targeted by IKK activity for rapid degradation. In contrast, green luminescence rises rapidly in the presence of proteasome inhibitors or IKK inhibitors. The rise in red luminescence of CBR is not affected by proteasome or IKK inhibitors, and serves as normalization for cell number and nonspecific effects. Compounds were screened as a concentration-titration series that ranged from 46 uM to 3 nM.
NCGC Assay Protocol Summary: Cells were seeded in 1536-well plates at 5000 cells/4uL in IMDM medium containing 0.5% FBS, w/o phenol red, 1% penicillin/streptomycin. Then, 23 nL of compounds or DMSO were delivered to each well using a pin tool. One uL 20ng/ml doxycycline was then dispensed into white solid 1536-well plates and the plates were incubated at 37C/5% C02 in a cell incubator for 4 hrs. Then 4 uL luminescent substrate mix (in-house prepared: 150 mM Tris-Cl, pH 7.6, 3 mM MgCl2, 1% Triton X-100, 5 mM DTT, 0.2 mM CoA, 0.15 mM ATP, 5 mM D-luciferin, final concentrations) was added to each well. The plate was incubated at r.t. for 10-15 min. The plates were measured on a ViewLux plate reader for green luminescence (540/20 nm filter) and red luminescence (618/8 nm filter). The green and red luminescent signals were corrected for red and green luminescence filter overlap using previously determined filter calibration constants (determined using the procedure outlined in the Promega Technical Manual; REF 4). The %Activity was determined from the ratio of corrected green/red luminescent values. MG132 were used as control. […] Red luminescent %Activity was normalized to the difference between red luminesence in basal cells (0%Activity) and zero luminescence (-100% Activity). […]
Potency means the concentration at half of the fitted maximal effect.

Row | SMILES | Potency
1 | O=C(COc1ccc(F)cc1Br)NCC1COc2ccccc2O1 (configuration not stated) | inactive
2 | Cc1ccc(C)c(OCCC(=O)Nc2cccc(S(=O)(=O)N3CCCC3)c2)c1 | inactive
3 | C=C(C)CNc1cc(S(=O)(=O)N2CCOCC2)ccc1Oc1ccccc1 | inactive
4 | CC(NC(=S)Nc1ccc(OC(F)F)cc1)c1ccc(F)cc1 (configuration not stated) | inactive
5 | O=C1COc2ccc(C(=O)CSc3ccc(Br)cc3)cc2N1 | inactive
6 | COC1=C(N2CCOCC2)C(=O)c2ccccc2C1=O | inactive
7 | CCCOc1ccccc1C1CC(=O)Nc2cc3c(cc21)OCO3 (configuration not stated) | 23.1 µM (active)
8 | CCOC(=O)C1CCN(C(=O)CN2C(=O)NC(C)(c3ccc4cc(OC)ccc4c3)C2=O)CC1 (configuration not stated) | inactive
9 | O=C(OCc1cc(=O)n2ccsc2n1)C1(c2ccc(Cl)cc2)CC1 | inactive
10 | COc1ccc(S(=O)(=O)N2CCOCC2)cc1NC(=O)c1ccc(OCC(C)C)c(OC)c1 | inactive
11 | COc1ccccc1N1CC(C(=O)Nc2nnc(SCC(=O)NC(C)C)s2)CC1=O (configuration not stated) | inactive
12 | N#Cc1cccc(NC(=O)C2CCCN(C(=O)c3ccc(Cl)cc3)C2)c1 (configuration not stated) | inactive
13 | CC(C)(C)OC(=O)C[C@@H]1C/C=C\C[C@@H](CC(=O)NCCO)C(=O)N[C@H](Cc2c[nH]c3ccccc23)COC1=O | inactive
14 | Fc1ccccc1-c1cc2cc3c(cc2cn1)OCO3 | inactive
15 | COc1ccccc1CNC(=O)c1ccc(Cl)c(S(=O)(=O)N2CCCC2)c1 | inactive
16 | COc1ccc(NC(=O)c2cnc(NS(=O)(=O)c3ccccc3)nc2)cc1 | inactive
17 | O=S(=O)(NC1CCN(S(=O)(=O)c2ccc3c(c2)OCCO3)CC1)c1c(F)cccc1F | inactive
18 | COc1ccc(C)cc1NC(=O)c1cc(-c2ccccc2)nc2c1cnn2C(C)C | inactive
19 | CCN(CC(=O)Nc1ccc(OC)cc1)C(=O)CSCc1ccc(C)cc1 | inactive

Row | SMILES | Potency
20 | COc1cc(OC)cc(C(=O)N[C@H](C(=O)NNC(=O)c2ccc(Br)cc2)C(C)C)c1 | inactive
21 | Cc1ccc(NS(=O)(=O)c2ccc(C(C)C)cc2)cc1S(=O)(=O)N1CCOCC1 | inactive
22 | CN(CC(=O)NC1CCN(Cc2ccccc2)CC1)S(=O)(=O)c1ccc(Cl)s1 | inactive
23 | Cc1ccc(C)c(N2CCN(C(=O)CCc3nc(-c4cccc(C(F)(F)F)c4)no3)CC2)c1 | inactive
24 | CCN1C(=O)[C@@H]2[C@@H](c3ccc(-c4ccc(OC)cc4)c(OC)c3)N3CCC[C@@]3(C(=O)OC)[C@@H]2C1=O | inactive
25 | Cc1ccc2c(CN3CCN(S(=O)(=O)c4ccccc4C(F)(F)F)CC3)cc(=O)oc2c1 | inactive
26 | CCN(C[C@H]1N[C@@](Cc2ccccc2)(C(=O)OC)[C@H]2C(=O)N(Cc3ccccc3)C(=O)[C@@H]12)C(=O)c1ccc(C)cc1 | inactive
27 | CCN(c1ccccc1)S(=O)(=O)c1cccc(C(=O)NCc2ccccc2CN2CCOCC2)c1 | inactive
28 | Cc1cc(C)cc(OCC(=O)Nc2ccc(N3CCOCC3)cc2N2CCOCC2)c1 | inactive
29 | Cc1ccnc(N2C(=O)c3ccc([N+](=O)[O-])cc3C2=O)c1 | inactive
30 | Cc1cccc(C)c1Nc1nnc(SCC(=O)NCCCN2CCCC2=O)s1 | inactive
31 | COc1cc(/C=C2\Oc3ccc(C#Cc4ccc(O)cc4)cc3C2=O)cc(OC)c1 | inactive
32 | COc1ccc(OCCCC(=O)Nc2cccc(S(=O)(=O)N3CCCCCC3)c2)cc1 | inactive
33 | COC(=O)c1ccc(/C=C/c2c(-c3ccc(OC)cc3)sc3ccccc23)cc1 | inactive
34 | CC(C)N(Cc1nnc(-c2ccccc2Br)o1)C(=O)c1cc(Cl)nc2ccccc12 | inactive
35 | CC1CCN(c2ccc(-c3ccc(NC(=O)c4ccco4)cc3)nn2)CC1 | inactive
36 | COc1ccc(-c2sc3ccccc3c2-c2ccc(OCCN3CCOCC3)cc2)cc1 | inactive
37 | CCOC(=O)C1CCCN(C(=O)CSc2nnc3nc(C)cc(C)n23)C1 (configuration not stated) | inactive
38 | CSc1ccccc1NC(=O)c1cnc2sc(C)cn2c1=O | inactive

Row | SMILES | Potency
39 | Nc1cc(N)nc(SCC(=O)Nc2cccc(S(=O)(=O)N3CCCCC3)c2)n1 | inactive
40 | COc1cccc(-c2sc3ccc(OC)cc3c2-c2ccc(OCCN3CCCCC3)cc2)c1 | 18.4 µM (active)
41 | Cc1ccc(N2CC(C(=O)N3CCC4(CC3)CC(=O)c3ccccc3O4)CC2=O)cc1C (configuration not stated) | inactive
42 | Cc1onc(-c2c(F)cccc2Cl)c1C(=O)OCC(=O)N1C(C)CCCC1C (configuration not stated) | inactive
43 | CC1CCc2sc(C(=O)NCC(c3ccco3)N3CCCCC3)cc2C1 (configuration not stated) | inactive
44 | Cc1ccccc1-c1cc(C(=O)NCc2cccs2)n(CC2CC(c3cccnc3)=NO2)n1 (configuration not stated) | inactive
45 | CC(=O)Nc1ccc(S(=O)(=O)NCCC(=O)N2CCN(c3ccccc3Cl)CC2)cc1 | inactive
46 | COc1ccccc1-c1sc2ccccc2c1C#CC1(O)CCCCC1 | inactive
47 | C=CC[C@H](CC(=O)NCCO)C(=O)N[C@@H](COC(=O)[C@@H](CC=C)Cc1ccc(F)cc1)Cc1c[nH]c2ccccc12 | inactive
48 | CCN1C(=O)[C@@H]2[C@@H](c3ccc(-c4cccc(Cl)c4)cc3)N3CCC[C@@]3(C(=O)OC)[C@@H]2C1=O | inactive
49 | O=C(OCC(=O)N1CCCCCC1)c1ccc(Cl)nc1 | inactive
50 | COc1ccc(-c2cc(=O)oc3cc(OC(C)C(=O)Nc4ccc(CN5CCOCC5)cc4)ccc23)cc1 (configuration not stated) | inactive
51 | COc1ccc(-c2c(C#Cc3ccsc3)c3cc(-c4ccc(CN5CCOCC5)cc4)ccc3n2C)cc1 | inactive
52 | C[C@H]1COC(=O)[C@H](CC(=O)OC(C)(C)C)C/C=C\C[C@@H](CC(=O)N[C@H](CO)Cc2ccccc2)C(=O)N1 | inactive
53 | COc1ccc(C(CNC(=O)c2ccc(NS(=O)(=O)c3ccc(F)c(C)c3)cc2)N(C)C)cc1 (configuration not stated) | inactive
54 | Cc1ccc(C(=O)CN2C(=O)NC3(CCc4ccccc43)C2=O)c(C)c1 (configuration not stated) | inactive
55 | COc1ccccc1N(C)S(=O)(=O)c1ccc(Cl)c(C(=O)Nc2ccncc2)c1 | inactive
56 | O=C(NCCC(=O)N1O[C@@H]2C=C[C@H]1C2)OCC1c2ccccc2-c2ccccc21 | inactive
57 | COc1cc(OC)cc(-c2c(-c3cccs3)c3cc(-c4ccc(OC)nc4)ccc3n2C)c1 | inactive
